Five compounds from ChEMBL document CHEMBL1157539, “Thousands of chemical starting points for antimalarial lead identification” (Nature, 2010) can be followed below.

What all share (format): functional
For experiment [1], the system named is Plasmodium falciparum. Nature of the experiment: GSK_TCMDC: Inhibition of Plasmodium falciparum 3D7 in whole red blood cells, using parasite LDH activity as an index of growth. Test compounds present at 2uM.
For experiment [2], the system named is Plasmodium falciparum. Put plainly: GSK_TCMDC: Inhibition of Plasmodium falciparum Dd2 in whole red blood cells, using parasite LDH activity as an index of growth. Test compounds present at 2uM.
The test system of another experiment is HepG2. Nature of the experiment: GSK_TCMDC: Percent inhibition of human HepG2 cell line. Test compounds present at 10uM.

In general, Inhibition refers to the relative decrease from the control value, in per cent. The low end stands for a response near the control, the high end for a response far below the control. With `COc1cc(F)c2nccc([C@@H](O)CN3CCC(NC(=O)OCc4ccccc4)C(F)C3)c2c1` (stereo not given in full), the results for the Inhibition in the experiment on Plasmodium falciparum [1], with Plasmodium falciparum [2] and in the experiment on HepG2 were 99%, 100% and 44%, respectively.

Turning to `CCc1c(C)nc(-n2nc(C)cc2NC(=O)c2ccc(OC)cc2OC)[nH]c1=O`, the Inhibition in the experiment on Plasmodium falciparum [1] is on record as 96%; in the experiment on Plasmodium falciparum [2] it was 57%; with HepG2, 42%.

With `Fc1ccc2[nH]c(-c3ccc(-c4ccc(CN5CCN(c6cnccn6)CC5)cc4)s3)nc2c1.O=C(O)C(F)(F)F`, the Inhibition in the experiment with Plasmodium falciparum [1] is 99%; in the experiment with Plasmodium falciparum [2], 98%; in the experiment on HepG2, 45%.

`CCN(CCCN1CCCCC1)c1cc(C)nc(Nc2ccc(Cl)c(C(F)(F)F)c2)n1.O=C(O)C(F)(F)F`: the Inhibition in the experiment on Plasmodium falciparum [1] amounted to 96%; in the experiment on Plasmodium falciparum [2], 55%; in the experiment on HepG2 it was 43%.

In the case of `CN(C)C(CNC(=O)c1cc(-c2ccncc2)c(-c2ccc(NC(=O)Nc3cccc(Cl)c3)cc2)o1)c1ccccc1.O=C(O)C(F)(F)F` (stereo not given), the Inhibition is reported as 100% with Plasmodium falciparum [1], 100% in the experiment on Plasmodium falciparum [2] and 12% in the experiment with HepG2.
